Assay results: PubChem BioAssay
Calls of active or inactive are those of the source. Unless noted, the rule behind the calls is not given here.

Legend:
[1] = test system: Wnt5a (protein binding on small-molecule microarray); assay: small molecules binding Wnt5a protein – biophysical, small-molecule microarray, 635/667 nm fluorescence, primary screen (AID 1142); details: 635 nm fluorescence, higher = more signal;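 note: fluorescence read at 667 nm with signal to noise per printed feature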
[2] = ATP-based viability of Huh7 replicon cells – cell-based, CellTiter-Glo luminescence, basal, 48 h, cytotoxicity control for HCV replication inhibitor project, primary screen (AID 1143); details: higher = more signal, called active from +8 up or from −8 down;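 note: Huh7 hepatoma cells carrying a hepatitis C replication reporter with no stimulus; test concentration not given here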
[3] = Pseudomonas biofilm growth suppression – PAO1 strain, BacTiter-Glo luminescence, LB-PBS, primary screen (AID 1144); details: P. aeruginosa PAO1 biofilm, 12 h, higher = more signal
[4] = basal CRE-LacZ reporter activity in PC12 – cell-based, unstimulated, primary screen (AID 1145); details: no forskolin, luminescence, 4.5 h, higher = more signal, called active from +8 up or from −8 down
[5] = forskolin-driven CRE-LacZ activity in PC12 – cell-based, CRE-LacZ reporter, forskolin-stimulated, primary screen (AID 1146); details: luminescence, 4.5 h, higher = more signal, called active from +8 up or from −8 down;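 note: PC12 cells with 6xCRE LacZ reporter stimulated by forskolin 10 µM; beta-galactosidase reporter signal reflecting CREB driven transcription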
[6] = target: Streptavidin (Streptomyces avidinii) (UniProt P22629); assay: compounds binding control protein streptavidin – biophysical, small-molecule microarray, 635/667 nm fluorescence, artefact control for SMM compound annotation, primary screen (AID 1147); details: higher = more signal;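 note: signal reflects streptavidin binding to arrayed compounds as a control protein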
[7] = probe aInhba binding on compound microarray – biochemical, small-molecule microarray, 635/667 nm fluorescence, primary screen (AID 1148); details: higher = more signal;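 note: score merges 667nm spot fluorescence with signal-to-noise for antibody binding to printed compounds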
Torsin-1A (Homo sapiens) [8] = target: Torsin-1A (Homo sapiens) (UniProt O14656); assay: TOR1A wild-type binding on microarray – cell lysate, small-molecule microarray, lysate, 635/667 nm, primary screen (AID 1149); details: COS7 hTOR1A-WT lysate, 635 nm fluorescence, higher = more signal
Torsin-1A (Homo sapiens) [9] = target: Torsin-1A (Homo sapiens) (UniProt O14656); assay: torsin A mutant lysate binding on microarrays – cell lysate, small-molecule microarray, COS7 lysate, 635/667 nm fluorescence, primary screen (AID 1150); details: COS7 hTOR1A mutant lysate, 635 nm fluorescence, higher = more signal;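 note: score pools 667 nm emission and signal to noise measuring lysate protein binding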
[10] = test system: Sonic hedgehog protein (Shh); assay: Sonic hedgehog microarray binding compounds – biochemical, small-molecule microarray, 635/667 nm fluorescence, primary screen (AID 1151); details: 635 nm fluorescence, higher = more signal;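 note: Shh protein binding to compounds spotted on small-molecule microarray slides; score combines spot fluorescence intensity with signal-to-noise across triplicate slides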
[11] = optical density shifts of acrAB sulA E. coli – strain DRC41, OD650, 48 h, E. coli filamentation inducer project, primary screen (AID 1152); details: higher = more signal, called active from +8 up or from −8 down;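 note: E. coli MC1000 strain DRC41 lacking acrAB efflux pump and sulA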
[12] = probe aLefty1 binding on compound microarray – biochemical, small-molecule microarray, 635/667 nm fluorescence, primary screen (AID 1153); details: higher = more signal;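 note: score merges spot fluorescence with signal-to-noise ratio from the scanned slide images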
[13] = plasmodial surface anion channel blockers, osmotic lysis – cell-based, P. falciparum Indochina, OD700, 1 h, primary screen (AID 1154); details: P. falciparum Indochina infected RBC osmotic lysis, higher = more signal, called active from +8 up or from −8 down
[14] = plasmodial surface anion channel blockers, osmotic lysis – cell-based, P. falciparum Indochina, OD700, 2 h, primary screen (AID 1155);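 note: lysis reports solute entry through the parasite surface anion channel PSAC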; details: P. falciparum Indochina infected erythrocytes, higher = more signal, called active from +8 up or from −8 down
[15] = changes in parasitized red cell lysis, either direction – P. falciparum Indochina, OD700, 3 h, PSAC antagonist project, primary screen (AID 1156); details: P. falciparum-infected erythrocytes, osmotic lysis, higher = more signal, called active from +8 up or from −8 down
[16] = plasmodial surface anion channel blockers, osmotic lysis – cell-based, P. falciparum Indochina, OD700, 18 h, primary screen (AID 1157); details: P. falciparum Indochina infected erythrocytes, osmotic lysis OD700, 18 h; higher = more signal, called active from +8 up or from −8 down
[17] = S6 kinase pathway phospho-S6 level changes – cell-based, A549, cytoblot, luminescence, serum-stimulated, primary screen (AID 1158); details: 5 h, higher = more signal;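 note: serum-stimulated A549 lung adenocarcinoma cells; signal is phosphorylated S6 detected by cytoblot immunostaining with HRP secondary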
[18] = target: NADPH oxidase 2 (Homo sapiens) (UniProt P04839); assay: compounds shifting NOX2 Amplex Red fluorescence – cell-based, HEK293-NOX2, PMA-stimulated, NOX inhibitor project, primary screen (AID 1159); details: 45 min, higher = more signal, called active from +8 up or from −8 down; note: test concentration not given here
[19] = target: NADPH oxidase 4 (Homo sapiens) (UniProt Q9NPH5); assay: compounds shifting NOX4 Amplex Red fluorescence – cell-based, HEK293-NOX4, tetracycline-induced, NOX inhibitor project, primary screen (AID 1160); details: HEK293-NOX4, Amplex Red H2O2 fluorescence, 45 min; higher = more signal, called active from +8 up or from −8 down
[20] = target: NADPH oxidase 5 (Homo sapiens) (UniProt Q96PH1); assay: compounds shifting NOX5 Amplex Red fluorescence – cell-based, HEK293-NOX5, NOX inhibitor project, primary screen (AID 1161); details: HEK293-NOX5, ionomycin, 45 min, higher = more signal
Chain of NADPH oxidase 5 (Homo sapiens) (Q96PH1 whole entry, looked up): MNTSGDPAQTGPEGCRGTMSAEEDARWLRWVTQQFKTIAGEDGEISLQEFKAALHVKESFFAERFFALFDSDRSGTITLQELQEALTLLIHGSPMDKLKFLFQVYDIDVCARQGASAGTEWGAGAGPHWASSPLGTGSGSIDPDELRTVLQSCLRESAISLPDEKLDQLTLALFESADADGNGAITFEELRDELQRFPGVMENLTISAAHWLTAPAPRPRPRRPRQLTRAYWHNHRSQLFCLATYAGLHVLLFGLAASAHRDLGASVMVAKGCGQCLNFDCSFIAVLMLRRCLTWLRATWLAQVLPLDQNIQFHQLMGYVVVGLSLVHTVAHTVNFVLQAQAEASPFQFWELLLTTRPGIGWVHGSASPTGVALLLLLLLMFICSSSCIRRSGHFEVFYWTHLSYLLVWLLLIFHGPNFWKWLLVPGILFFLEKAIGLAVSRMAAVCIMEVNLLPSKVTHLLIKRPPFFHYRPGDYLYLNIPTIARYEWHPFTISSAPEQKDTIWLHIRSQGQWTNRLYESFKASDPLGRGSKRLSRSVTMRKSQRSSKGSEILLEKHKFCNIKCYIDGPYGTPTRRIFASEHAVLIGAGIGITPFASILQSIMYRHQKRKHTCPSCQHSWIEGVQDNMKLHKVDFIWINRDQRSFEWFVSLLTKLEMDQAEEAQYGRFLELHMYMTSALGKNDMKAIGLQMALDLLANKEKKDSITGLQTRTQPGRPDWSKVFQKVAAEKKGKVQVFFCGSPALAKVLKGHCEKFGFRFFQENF

Chain of Torsin-1A (Homo sapiens) (O14656 whole entry, looked up): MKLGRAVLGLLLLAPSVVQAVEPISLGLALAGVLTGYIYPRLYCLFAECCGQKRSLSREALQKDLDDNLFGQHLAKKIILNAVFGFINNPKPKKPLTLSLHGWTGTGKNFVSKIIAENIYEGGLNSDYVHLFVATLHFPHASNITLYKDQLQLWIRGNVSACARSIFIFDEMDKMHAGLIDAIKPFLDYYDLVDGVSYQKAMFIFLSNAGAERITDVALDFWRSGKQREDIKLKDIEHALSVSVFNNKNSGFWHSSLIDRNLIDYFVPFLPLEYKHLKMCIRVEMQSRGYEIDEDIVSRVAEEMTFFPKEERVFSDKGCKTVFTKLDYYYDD
Chain of Streptavidin (Streptomyces avidinii) (P22629 whole entry, looked up): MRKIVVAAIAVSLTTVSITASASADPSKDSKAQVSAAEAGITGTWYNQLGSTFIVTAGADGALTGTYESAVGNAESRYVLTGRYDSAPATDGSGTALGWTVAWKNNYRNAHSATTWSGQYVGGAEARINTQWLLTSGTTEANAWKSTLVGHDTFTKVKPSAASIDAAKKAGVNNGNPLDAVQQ
Chain of NADPH oxidase 4 (Homo sapiens) (Q9NPH5 whole entry, looked up): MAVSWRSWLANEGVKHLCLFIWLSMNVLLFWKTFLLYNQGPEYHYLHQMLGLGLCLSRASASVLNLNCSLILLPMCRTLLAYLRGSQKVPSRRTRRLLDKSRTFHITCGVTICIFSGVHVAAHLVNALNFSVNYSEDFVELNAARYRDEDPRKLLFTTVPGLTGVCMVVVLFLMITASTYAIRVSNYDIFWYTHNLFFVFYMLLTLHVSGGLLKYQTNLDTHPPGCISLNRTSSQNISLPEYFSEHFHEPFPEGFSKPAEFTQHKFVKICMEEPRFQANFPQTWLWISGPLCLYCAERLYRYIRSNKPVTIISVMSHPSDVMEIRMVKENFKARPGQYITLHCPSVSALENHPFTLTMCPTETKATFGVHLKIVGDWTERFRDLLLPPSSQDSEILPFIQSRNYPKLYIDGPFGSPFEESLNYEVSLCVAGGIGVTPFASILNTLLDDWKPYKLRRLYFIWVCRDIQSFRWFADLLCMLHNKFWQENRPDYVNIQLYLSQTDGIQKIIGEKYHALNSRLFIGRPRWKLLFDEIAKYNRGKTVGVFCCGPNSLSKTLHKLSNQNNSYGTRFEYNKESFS
Chain of NADPH oxidase 2 (Homo sapiens) (P04839 whole entry, looked up): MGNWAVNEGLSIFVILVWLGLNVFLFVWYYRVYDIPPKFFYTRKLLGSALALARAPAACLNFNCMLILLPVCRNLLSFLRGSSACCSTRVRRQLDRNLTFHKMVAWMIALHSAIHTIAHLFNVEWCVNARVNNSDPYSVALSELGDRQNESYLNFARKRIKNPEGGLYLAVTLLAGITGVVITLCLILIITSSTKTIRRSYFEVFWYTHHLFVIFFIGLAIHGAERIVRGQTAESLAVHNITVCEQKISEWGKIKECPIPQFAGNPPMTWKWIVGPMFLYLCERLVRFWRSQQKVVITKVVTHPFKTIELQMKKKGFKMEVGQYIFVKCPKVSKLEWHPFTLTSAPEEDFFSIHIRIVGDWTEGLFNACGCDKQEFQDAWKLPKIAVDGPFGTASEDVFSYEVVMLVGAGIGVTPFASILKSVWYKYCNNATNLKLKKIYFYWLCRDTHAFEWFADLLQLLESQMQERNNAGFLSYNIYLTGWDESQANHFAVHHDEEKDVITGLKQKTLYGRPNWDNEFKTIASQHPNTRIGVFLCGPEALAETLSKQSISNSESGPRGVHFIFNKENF

Row | SMILES | composite z-score [1] | z-score [2] | z-score [3] | z-score [4] | z-score [5] | composite z-score [6] | composite z-score [7] | composite z-score (Torsin-1A (Homo sapiens) [8]) | composite z-score (Torsin-1A (Homo sapiens) [9]) | composite z-score [10] | z-score [11] | composite z-score [12] | z-score [13] | z-score [14] | z-score [15] | z-score [16] | z-score [17] | z-score [18] | z-score [19] | z-score [20]
1 | COCCCNC(=O)[C@]1(CCS(=O)(=O)c2ccccc2)N=C(c2ccc(OCCCO)cc2)O[C@@H]1c1ccccc1N=[N+]=[N-] | 1.02 | -2.78 (inactive) | 2.09 (inactive) | 0.297 (inactive) | -1.27 (inactive) | 1.31 | -0.0907 | 0.602 | 0.441 | -0.498 | 0.308 (inactive) | -0.0087 | 29.8 (active) | 28.1 (active) | 1.67 (inactive) | 2.02 (inactive) | 0.737 | 0.867 (inactive) | 0.235 (inactive) | -0.901
2 | COC(=O)c1nc2oc1CC[C@@H](CO)NC(=O)N(C)Cc1cnnn1C[C@H](Cc1ccccc1)NC2=O | -0.202 | -0.0922 (inactive) | -1.19 (inactive) | 0.484 (inactive) | -0.826 (inactive) | -0.65 | -0.268 | -0.182 | -0.533 | 0.272 | 2.17 (inactive) | -0.101 | 1.23 (inactive) | 0.656 (inactive) | 1.2 (inactive) | 0.409 (inactive) | 0.688 | -0.524 (inactive) | 1.35 (inactive) | 0.371
3 | COCCCNC(=O)[C@]1(CCS(=O)(=O)c2ccccc2)N=C(c2ccc(OCCCO)cc2)O[C@@H]1c1ccccc1CN=[N+]=[N-] | 1.31 | -0.635 (inactive) | 0.267 (inactive) | -0.781 (inactive) | -0.969 (inactive) | 2.07 | 0.424 | 1.35 | 0.738 | 0.36 | 0.704 (inactive) | 1.35 | 24.6 (active) | 10.3 (active) | 1.41 (inactive) | 1.8 (inactive) | -0.377 | 0.826 (inactive) | 1.78 (inactive) | 1.97
4 | CCOC(=O)C[C@H]1[C@H](OC(=O)c2ccccc2-c2ccccc2)[C@@H](NC(=O)c2ccc(-c3ccccc3)cc2)c2cc(OCCCO)ccc2N1C(=O)c1ccc2ccccc2n1 | 0.0868 | 0.0395 (inactive) | -0.437 (inactive) | -0.686 (inactive) | 0.254 (inactive) | 0.245 | -0.106 | 0.306 | 0.554 | 0.701 | -0.485 (inactive) | -0.28 | 2.14 (inactive) | -0.0352 (inactive) | -0.708 (inactive) | 0.232 (inactive) | -0.0653 | 0.724 (inactive) | 0.964 (inactive) | 1.24
5 | C=C(/C(=C/C[C@H](OC(C)=O)c1cccc(OCCO)c1)c1cnc2ccccc2c1)C(C)C | 0.217 | -0.262 (inactive) | 0.424 (inactive) | 5.97 (inactive) | -0.323 (inactive) | 0.653 | 0.124 | 0.04 | 0.491 | 2 | -0.0902 (inactive) | -0.0141 | 18.7 (active) | 3.44 (inactive) | 1.67 (inactive) | 1.12 (inactive) | -0.343 | 0.175 (inactive) | -0.456 (inactive) | -0.923
6 | O=C1NC(=O)C2C1C=CC(C(O)c1ccco1)N2Nc1ccccn1 (stereo not given) | 0.0477 | 0.829 (inactive) | 0.0748 (inactive) | -0.522 (inactive) | 0.413 (inactive) | -0.124 | -0.221 | 0.322 | 0.316 | 0.366 | -1.23 (inactive) | -0.145 | -0.379 (inactive) | 0.74 (inactive) | -0.314 (inactive) | 0.581 (inactive) | -1.19 | -1.35 (inactive) | -2.89 (inactive) | -1.78
7 | COC(=O)c1c(CC[C@@H](CO)NC(=O)N[C@H](Cn2cc(C3(O)CCCCC3)nn2)C(C)C)oc(C(C)=O)c1C(=O)OC | 0.359 | -2.81 (inactive) | -0.875 (inactive) | 1.34 (inactive) | -1.13 (inactive) | 1.31 | -0.0523 | 0.881 | 0.756 | 1.59 | 1.51 (inactive) | 0.102 | 1.45 (inactive) | -0.141 (inactive) | 1.02 (inactive) | -0.152 (inactive) | 2.22 | -3.25 (inactive) | -0.839 (inactive) | 0.655
8 | O=C1C2C=CC(C(O)c3ccc(F)cc3)N(n3cnnc3)C2C(=O)N1Cc1ccccc1 (stereo not given) | -0.0707 | -3.57 (inactive) | -0.488 (inactive) | -0.527 (inactive) | -0.0197 (inactive) | -0.0183 | 0.0383 | -0.216 | 0.461 | -0.428 | -0.792 (inactive) | 0.041 | 0.138 (inactive) | -0.995 (inactive) | 0.987 (inactive) | -2.02 (inactive) | 1.2 | -3.1 (inactive) | -1.12 (inactive) | -4.43
